CYP2C19 activ: increases human CYP2C19 enzyme activity. P33261. recombinant CYP2C19, luciferin-H EGE luminescence; hits give high values; 0 = fully inhibited enzyme, 1 = untreated enzyme. activation factor at 5 µM. 96,000 tested, under 10 active. AID 1025;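 active means activation factor of at least 2 at 5 µM in the primary screen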
Target sequence (P33261 whole entry, looked up): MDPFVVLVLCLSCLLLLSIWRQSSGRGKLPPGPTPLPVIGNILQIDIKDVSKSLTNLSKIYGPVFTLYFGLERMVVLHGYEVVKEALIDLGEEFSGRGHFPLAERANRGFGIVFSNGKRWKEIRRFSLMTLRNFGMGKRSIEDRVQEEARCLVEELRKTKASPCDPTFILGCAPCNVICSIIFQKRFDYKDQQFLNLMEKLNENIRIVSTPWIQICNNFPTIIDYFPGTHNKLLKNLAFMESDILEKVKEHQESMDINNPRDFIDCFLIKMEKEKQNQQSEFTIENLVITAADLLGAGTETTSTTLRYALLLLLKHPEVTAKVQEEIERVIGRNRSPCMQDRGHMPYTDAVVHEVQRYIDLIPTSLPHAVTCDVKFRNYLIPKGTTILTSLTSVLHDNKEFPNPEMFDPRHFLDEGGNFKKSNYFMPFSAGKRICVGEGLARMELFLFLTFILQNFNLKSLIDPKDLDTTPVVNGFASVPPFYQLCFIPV
CYP2C9 inh: inhibitors of human CYP2C9; inhibition, % at 5 µM; P11712; CYP2C9 Supersomes, luciferin-H conversion, luminescence; hit rate 20% among 96,000; AID 777;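 active means blocking of liver enzyme CYP2C9 beyond about 50% at 5 µM, limit read from the data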
CYP2C9 activ: increases human cytochrome P450 2C9 activity. P11712. recombinant CYP2C9, luciferin-H conversion, luminescence; hits give high values; factor 1 = untreated enzyme, 0 = blocked. activation factor at 5 µM. hit rate 1.4% among 96,000. AID 1024;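 active means activation factor of 2 or more for CYP2C9 at a 5 µM dose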
F-actin modifier: alters cytoskeleton assembly in HUVEC cells; HUVEC TNFa F-actin phalloidin imaging, high content; hit rate 0.18% among 91,000; inhibition, % at 2 µM;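 active means inhibition above the batch mean plus 3 SD and confirmed as a hit by visual image inspection, cut at about 30% in these data, passing the limit was not always enough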
CYP2C19 inhib: blocks human cytochrome P450 2C19; P33261; CYP2C19 Supersomes, luciferin-H EGE luminescence, 30 min; inhibition, % at 5 µM; hit rate 21% among 96,000; AID 778;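 active means CYP2C19 inhibition above a set limit at 5 µM in the primary screen, cut at about 50% in these data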
E-sel TNF inh: TNF alpha driven E-selectin expression inhibition. HUVEC TNFa-induced E-selectin immunofluorescence, high content. inhibition, % at 2 µM. hit rate 0.71% among 120,000;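 active means inhibition above the batch mean plus 3 SD, and confirmed as a hit on visual image review, cut at about 43% in these data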
Numbers stand for hits. This is a sample that favours compounds with a hit; in the whole collection about 22% have one here.

How did CC1=C(C(=O)Nc2ccccc2)C2(CCCCC2)C(C#N)=C(S)N1 do in these assays?
CYP2C19 activ: inactive; CYP2C9 inh: 83.6; CYP2C9 activ: inactive; F-actin modifier: inactive; CYP2C19 inhib: 68.3; E-sel TNF inh: inactive

Results for CCc1ccc(S(=O)(=O)N(C(=O)c2ccncc2)c2ccc(OC(=O)c3ccncc3)cc2)cc1 ?
E-sel TNF inh: inactive

Results for COc1ccc(F)cc1S(=O)(=O)NC(Cc1ccccc1)C(N)=O (stereo not given) ?
CYP2C19 activ: inactive; CYP2C9 inh: inactive; CYP2C9 activ: inactive; F-actin modifier: inactive; CYP2C19 inhib: inactive; E-sel TNF inh: inactive

Results for Cc1ccc(N(C)S(=O)(=O)c2cccc(C(=O)NC3=NCCS3)c2)cc1 ?
CYP2C19 activ: inactive; CYP2C9 inh: 69; CYP2C9 activ: inactive; F-actin modifier: inactive; CYP2C19 inhib: inactive; E-sel TNF inh: inactive

What do the screens show for `Cc1nc2scc(-c3ccccc3)c2c(=O)n1N=C1C=CC(=O)C=C1`?
E-sel TNF inh: 88

Results for O=C(Nc1ccc2oc(-c3cccnc3)nc2c1)c1ccc([N+](=O)[O-])o1 ?
E-sel TNF inh: 97

What do the screens show for `O=C(CN1C(=O)c2ccccc2S1(=O)=O)c1ccccc1`?
CYP2C19 activ: inactive; CYP2C9 inh: inactive; CYP2C9 activ: inactive; F-actin modifier: inactive; CYP2C19 inhib: inactive

Results for CCOC(=O)c1ccc(N2C(=O)CC(Sc3nnc(C)s3)C2=O)cc1 (stereo not given) ?
CYP2C19 activ: inactive; CYP2C9 inh: inactive; CYP2C9 activ: inactive; F-actin modifier: inactive; CYP2C19 inhib: inactive; E-sel TNF inh: inactive

What do the screens show for `Cc1cc(-c2ccco2)n(CC(=O)NCCCc2ccccc2)n1`?
CYP2C19 activ: inactive; CYP2C9 inh: inactive; CYP2C9 activ: inactive; CYP2C19 inhib: inactive; E-sel TNF inh: inactive

What do the screens show for `COc1ccc(-c2c(C(C)=O)c(C)nc3sc4c(=O)[nH]nnc4c23)cc1`?
E-sel TNF inh: inactive

What do the screens show for `O=C(Nc1cccc(O)c1)c1ccc(Br)cc1`?
CYP2C19 activ: inactive; CYP2C9 inh: inactive; CYP2C9 activ: inactive; F-actin modifier: inactive; CYP2C19 inhib: 52; E-sel TNF inh: inactive

Results for COc1ccc(S(=O)(=O)N(C)CC(=O)Nc2cccc(C(C)=O)c2)cc1 ?
CYP2C19 activ: inactive; CYP2C9 inh: inactive; CYP2C9 activ: inactive; F-actin modifier: inactive; CYP2C19 inhib: 88; E-sel TNF inh: inactive

What do the screens show for `Nc1c(C(=O)N2CCCC2)sc2nc3c(cc12)CCCCCC3`?
E-sel TNF inh: inactive

What do the screens show for `COC(=O)c1ccccc1NC(=S)NC(=O)C1CC1`?
CYP2C19 activ: inactive; CYP2C9 inh: inactive; CYP2C9 activ: inactive; F-actin modifier: inactive; CYP2C19 inhib: 52; E-sel TNF inh: inactive

What do the screens show for `Cc1cc(C(=O)CSc2n[nH]c(-c3ccccc3F)n2)c(C)n1Cc1cccs1`?
CYP2C19 activ: inactive; CYP2C9 inh: 92; CYP2C9 activ: inactive; F-actin modifier: inactive; CYP2C19 inhib: 63; E-sel TNF inh: inactive

Results for CCN(CC)S(=O)(=O)C1CCS(=O)(=O)C1 (stereo not given) ?
CYP2C19 activ: inactive; CYP2C9 inh: inactive; CYP2C9 activ: inactive; CYP2C19 inhib: inactive

What do the screens show for `CC(C)(C)n1nnnc1CN(Cc1cccnc1)Cc1ccccc1Cl`?
CYP2C19 activ: inactive; CYP2C9 inh: inactive; CYP2C9 activ: inactive; F-actin modifier: inactive; CYP2C19 inhib: 88

What do the screens show for `Nn1c(SCC(=O)Nc2ccc3c(c2)OCO3)nnc1-c1ccc(Cl)cc1`?
CYP2C19 activ: inactive; CYP2C9 inh: inactive; CYP2C9 activ: inactive; F-actin modifier: inactive; CYP2C19 inhib: inactive; E-sel TNF inh: inactive

How did CCn1c(CCn2c3ccccc3c3ccccc32)n[nH]c1=S do in these assays?
E-sel TNF inh: inactive

How did Cc1ccc(S(=O)(=O)Nc2cccc(/C=C/C(=O)O)c2)cc1 do in these assays?
CYP2C19 activ: inactive; CYP2C9 inh: inactive; CYP2C9 activ: inactive; F-actin modifier: inactive; CYP2C19 inhib: inactive; E-sel TNF inh: inactive

Results for CCOC(=O)CSc1cc(C)nc(NC(C)=O)n1 ?
CYP2C19 activ: inactive; CYP2C9 inh: inactive; CYP2C9 activ: inactive; F-actin modifier: inactive; CYP2C19 inhib: inactive; E-sel TNF inh: inactive

How did Cc1ccc(NS(C)(=O)=O)c(C(=O)c2ccccc2)c1 do in these assays?
CYP2C19 activ: inactive; CYP2C9 inh: inactive; CYP2C9 activ: inactive; F-actin modifier: inactive; CYP2C19 inhib: 70; E-sel TNF inh: inactive

What do the screens show for `O=C(Cc1c[nH]c2ccccc12)NCc1ccc(Cl)cc1Cl`?
E-sel TNF inh: inactive

Results for CC1(C)CC(=O)C(C=NCCN2CCN(CC(=O)Nc3ccccc3)CC2)=C(O)C1 ?
E-sel TNF inh: inactive

How did O=C(CN(Cc1ccccc1)C(=O)CCC(=O)Nc1ccccn1)NCc1ccco1 do in these assays?
CYP2C19 activ: inactive; CYP2C9 inh: inactive; CYP2C9 activ: inactive; F-actin modifier: inactive; CYP2C19 inhib: 58.9; E-sel TNF inh: inactive

How did Cc1ccc(CC(=O)NCc2ccc3c(c2)OCO3)cc1 do in these assays?
CYP2C19 activ: inactive; CYP2C9 inh: inactive; CYP2C9 activ: inactive; F-actin modifier: inactive; CYP2C19 inhib: inactive; E-sel TNF inh: inactive

What do the screens show for `COC(=O)[C@@]1(Cc2ccc(OC)cc2)[C@H]2c3cc(C(=O)N4CCCC4)n(Cc4ccc(OC)c(OC)c4)c3C[C@H]2CN1C(=O)c1ccccc1`?
E-sel TNF inh: inactive

What do the screens show for `CCN(CC)c1ccc(NC(=O)C2=CCN(S(=O)(=O)c3ccc(F)cc3)CC2)c(C)c1`?
E-sel TNF inh: inactive

How did COc1ccc(N(CC(=O)N2CC=C(c3ccccc3)CC2)S(=O)(=O)c2c(C)noc2C)cc1 do in these assays?
CYP2C19 activ: inactive; CYP2C9 inh: inactive; CYP2C9 activ: inactive; F-actin modifier: inactive; CYP2C19 inhib: inactive; E-sel TNF inh: inactive

How did c1ccc(-n2ncc3c(NCc4cccs4)ncnc32)cc1 do in these assays?
CYP2C19 activ: inactive; CYP2C9 inh: 81; CYP2C9 activ: inactive; CYP2C19 inhib: 60; E-sel TNF inh: inactive

Results for COc1ccc(OC)c(N(CC(=O)Nc2cccnc2)S(=O)(=O)c2ccccc2)c1 ?
CYP2C19 activ: inactive; CYP2C9 inh: 98; CYP2C9 activ: inactive; F-actin modifier: inactive; CYP2C19 inhib: 98; E-sel TNF inh: inactive

How did Cc1cccc(NS(=O)(=O)c2cccc3cccnc23)n1 do in these assays?
CYP2C19 activ: inactive; CYP2C9 inh: inactive; CYP2C9 activ: 2.5; CYP2C19 inhib: inactive; E-sel TNF inh: inactive

Results for NS(=O)(=O)c1ccc(CCNC(=O)CSc2nc3ccccc3c(=O)n2CCC(=O)N2CCCCC2)cc1 ?
E-sel TNF inh: inactive

How did CCOc1ccc(NS(=O)(=O)c2ccc(OCC(=O)N3CCCC3)cc2)cc1 do in these assays?
CYP2C19 activ: inactive; CYP2C9 inh: inactive; CYP2C9 activ: inactive; F-actin modifier: inactive; CYP2C19 inhib: inactive; E-sel TNF inh: inactive

What do the screens show for `COc1ccc(-n2c(=S)[nH]c3cc(C(=O)NCc4ccco4)ccc3c2=O)cc1OC`?
CYP2C19 activ: inactive; CYP2C9 inh: inactive; CYP2C9 activ: inactive; F-actin modifier: inactive; CYP2C19 inhib: inactive; E-sel TNF inh: 67

Results for Cc1ccc(OCC(=O)N2CCN(c3nnc(-c4ccccc4)c4ccccc34)CC2)cc1 ?
CYP2C19 activ: inactive; CYP2C9 inh: inactive; CYP2C9 activ: inactive; F-actin modifier: inactive; CYP2C19 inhib: inactive; E-sel TNF inh: inactive
